Measurements: PubChem BioAssay
Where “and” joins values, the source holds several entries; their conditions need not be identical. Identical values can stand only once. Calls of active or inactive are those of the source.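 The calls were made as follows, unless noted: active = compounds whose cell count with miR-34 switched on is under 0.7 times the count with it off; inactive = the rest.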

System: Hepatitis C virus NS3 helicase
Experiment: HCV NS3 helicase inhibitors, primary screen, biochemical, fluorescence polarization, LOPAC1280 library (AID 687035; in the data active = inhibition above about 37%)
Details: Purified HCV NS3 helicase, Cy5-dT15 ssDNA binding fluorescence polarization; stronger effect = higher value; concentration not given here
For `CCC(CO)Nc1nc(NCc2ccccc2)c2ncn(C(C)C)c2n1` (stereo unspecified), the inhibition was 0% (inactive). In the case of `NC(N)=NCc1cccc(I)c1`, the inhibition is reported as -5% (inactive). For `O=C(O)CNC(=O)C(CS)Cc1ccccc1` (stereo unspecified), the inhibition was 0% (inactive). With `CC(C)(C)[C@]1(O)CCN2C[C@H]3c4ccccc4CCc4cccc(c43)[C@@H]2C1` the inhibition was 0% (inactive) and -5% (inactive). For `COc1ccc(C(=O)NCc2cccnc2)cc1C(=O)NCc1cccnc1`, the inhibition was -2% (inactive). For `COc1ccc(-c2ccc(N)[n+](CCCC(=O)O)n2)cc1`, the inhibition was -3% (inactive). With `COc1ccccc1N1CCN(CCCCNC(=O)c2ccc3ccccc3c2)CC1` the inhibition was -1% (inactive). For `CC(C)NC[C@H](O)c1ccc(O)c(O)c1`, the inhibition was 3% (inactive) and -5% (inactive).

System: not listed separately
Experiment: Cy5 fluorescence quenching or enhancement artefacts, artefact control for HCV NS3 helicase inhibitor project, biochemical, LOPAC1280 (AID 687037; call rule not given here)
Details: Cy5-DNA-NS3h complex fluorescence interference counterscreen
For `CCC(CO)Nc1nc(NCc2ccccc2)c2ncn(C(C)C)c2n1` (stereo unspecified), the fluorescence ratio (interference) was 1 (inactive). In the case of `NC(N)=NCc1cccc(I)c1`, the fluorescence ratio (interference) is reported as 0.9 (inactive). In the case of `O=C(O)CNC(=O)C(CS)Cc1ccccc1` (stereo unspecified), the fluorescence ratio (interference) is reported as 1 (inactive). With `CC(C)(C)[C@]1(O)CCN2C[C@H]3c4ccccc4CCc4cccc(c43)[C@@H]2C1` the fluorescence ratio (interference) was 1 (inactive). With `COc1ccc(C(=O)NCc2cccnc2)cc1C(=O)NCc1cccnc1` the fluorescence ratio (interference) was 1 (inactive). For `COc1ccc(-c2ccc(N)[n+](CCCC(=O)O)n2)cc1`, the fluorescence ratio (interference) was 0.9 (inactive). With `COc1ccccc1N1CCN(CCCCNC(=O)c2ccc3ccccc3c2)CC1` the fluorescence ratio (interference) was 1 (inactive). For `CC(C)NC[C@H](O)c1ccc(O)c(O)c1`, the fluorescence ratio (interference) was 1 (inactive) and 0.9 (inactive).

System: not listed separately
Experiment: sensitizers of A549 cells to miR-34 induction, primary screen, imaging, A549 dox-inducible miR-34, nuclei and caspase counts (AID 1347080)
Details: A549 miR-34 inducible, Hoechst nuclei count, 48 h; stronger effect = lower value; cell number ratio, induced over uninduced
In the case of `CCCCCCCCCCCCC/C=C/[C@@H](O)[C@H](CO)NCCCCCCCC`, the fold change is reported as 0.925 (inactive) and 1 (inactive). For `COc1ccc(C2=NC(c3ccc(Cl)cc3)C(c3ccc(Cl)cc3)N2C(=O)N2CCNC(=O)C2)c(OC(C)C)c1` (stereo unspecified), the fold change was 0.914 (inactive) and 0.912 (inactive) and 0.921 (inactive). With `CC(C)=CCC/C(C)=C/CC/C(C)=C/CSCC(=O)O` the fold change was 0.964 (inactive) and 0.982 (inactive). In the case of `CCC(CO)Nc1nc(NCc2ccccc2)c2ncn(C(C)C)c2n1` (stereo unspecified), the fold change is reported as 1.36 (inactive) and 0.915 (inactive). In the case of `CC/C=C\C/C=C\C/C=C\C/C=C\C/C=C\C/C=C\CCC(=O)O`, the fold change is reported as 0.965 (inactive) and 0.982 (inactive). In the case of `CCc1cncnc1N1CCN(Cc2nc3ccc(C(F)(F)F)cc3[nH]2)CC1`, the fold change is reported as 0.998 (inactive) and 0.92 (inactive). For `CC/C=C\C/C=C\C/C=C\CCCCCCCC(=O)O`, the fold change was 0.97 (inactive) and 0.988 (inactive). In the case of `NC(N)=NCc1cccc(I)c1`, the fold change is reported as 1.1 (inactive) and 0.739 (inactive). For `CCCCCCCCCCCCC/C=C/[C@@H](O)[C@@H](N)CO`, the fold change was 0.985 (inactive) and 0.945 (inactive). In the case of `CC/C=C\C/C=C\C/C=C\CCCCCCCCCC(=O)O`, the fold change is reported as 1.09 (inactive) and 1.03 (inactive). For `O=C(O)CCC/C=C\CC1C2CCC(O2)C1CNNC(=O)Nc1ccccc1` (stereo unspecified), the fold change was 0.964 (inactive) and 0.895 (inactive). For `O=C(O)CNC(=O)C(CS)Cc1ccccc1` (stereo unspecified), the fold change was 0.968 (inactive) and 0.835 (inactive) and 1 (inactive). In the case of `CCCCC/C=C\C/C=C\C/C=C\C/C=C\CCCC(=O)OC(CO)CO`, the fold change is reported as 0.947 (inactive) and 1.01 (inactive). In the case of `CCCCC/C=C/C=C1/C(=O)C=C[C@@H]1C/C=C\CCCC(=O)O`, the fold change is reported as 1.04 (inactive) and 0.838 (inactive) and 1.58 (inactive). With `CCCCCCCCCCCCC/C=C/[C@@H](O)[C@H](CO)N(C)C` the fold change was 1.08 (inactive) and 0.933 (inactive). With `CC(C)(C)[C@]1(O)CCN2C[C@H]3c4ccccc4CCc4cccc(c43)[C@@H]2C1` the fold change was 1.18 (inactive) and 1.07 (inactive) and 0.945 (inactive). For `CCCCC[C@H](O)/C=C/C1=C(CCCCCCC(=O)O)C(=O)CC1`, the fold change was 0.976 (inactive) and 0.956 (inactive). With `C#CCCCCCCCCCCCCCCCC(=O)O` the fold change was 0.987 (inactive) and 1.06 (inactive). For `CCCCC[C@H](O)/C=C/C1=C(C/C=C\CCCC(=O)O)C(=O)CC1`, the fold change was 0.969 (inactive) and 0.886 (inactive). With `COc1ccc(C(=O)NCc2cccnc2)cc1C(=O)NCc1cccnc1` the fold change was 0.938 (inactive) and 0.931 (inactive) and 0.857 (inactive).
